Measurements taken from PubChem BioAssay AID1159580 (chemical genetic matrix, 2015).
“And” between values parts separate entries of the source, which are not always exact repeats. Equal entries are not always repeated. Screen size: about 5,500 compounds; about 2,000 (36%) were called active. Inconclusive results (about 18%) are left out. Cut-off read from the data, not from the text of the source: active = normalized growth mostly below about 0.91 (no sharp cut-off); inconclusive = no clear call, values can overlap the other calls; inactive = mostly above about 0.92. The list shows a part of the results.

Experiment: chemical genetic growth profiling, strain panel (AID 1159580);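 note: tested at 20 µM; growth read once vehicle control cultures reached saturation at 30 °C; 1 = growth at the plate median or of vehicle wells; lower values mean less growth of the strain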
Settings: growth OD

Measured: normalized growth

O=C1N=C(O)CN1/N=C\c1ccc(-c2ccc([N+](=O)[O-])cc2)o1
inactive: S. cerevisiae deletion strains, locus YJR075W, strain HOC1, hits give low values 1.03 and 0.99 | S. cerevisiae deletion strains, locus YKL009W, strain mrt4, hits give low values 1.04 | S. cerevisiae deletion strains, locus YKL068W, hits give low values 1.03 | S. cerevisiae deletion strains, locus YKL085W, strain MDH1 (second series), hits give low values 1.02 | S. cerevisiae deletion strains, locus YKL085W, strain MDH1, hits give low values 1.02 | S. cerevisiae deletion strains, locus YKL160W, strain elf1, hits give low values 0.994 | S. cerevisiae deletion strains, locus YKL190W, strain CNB1, hits give low values 1.02 | S. cerevisiae deletion strains, locus YKR001C, strain vps1, hits give low values 1.03 | S. cerevisiae deletion strains, locus YKR026C, strain gcn3, hits give low values 0.99 | S. cerevisiae deletion strains, locus YKR091W, strain srl3, hits give low values 0.98 | S. cerevisiae deletion strains, locus YLL001W, strain dnm1, hits give low values 1 | S. cerevisiae deletion strains, locus YLL026W, hits give low values 0.997 | S. cerevisiae deletion strains, locus YLL041C, strain sdh2, hits give low values 0.97 | S. cerevisiae deletion strains, locus YLR027C, strain aat2, hits give low values 0.988 | S. cerevisiae deletion strains, locus YLR039C, strain RIC1, hits give low values 1.05 | S. cerevisiae deletion strains, locus YLR058C, strain SHM2, hits give low values 1.02 | S. cerevisiae deletion strains, locus YLR102C, strain apc9, hits give low values 1.03 | S. cerevisiae deletion strains, locus YLR113W, strain HOG1, hits give low values 1.02 | S. cerevisiae deletion strains, locus YLR221C, strain rsa3, hits give low values 0.994 | S. cerevisiae deletion strains, locus YLR258W, strain gsy2, hits give low values 0.994 | S. cerevisiae deletion strains, locus YLR262C, strain YPT6 (second series), hits give low values 0.933 | S. cerevisiae deletion strains, locus YLR262C, strain YPT6, hits give low values 1.05 | S. cerevisiae deletion strains, locus YLR268W, strain sec22, hits give low values 1.01 | S. cerevisiae deletion strains, locus YLR320W, strain mms22, hits give low values 0.966 | S. cerevisiae deletion strains, locus YLR330W, strain CHS5, hits give low values 1.02 | S. cerevisiae deletion strains, locus YLR342W, strain FKS1 (second series), hits give low values 1 | S. cerevisiae deletion strains, locus YLR342W, strain FKS1, hits give low values 0.986 | S. cerevisiae deletion strains, locus YLR357W, strain rsc2, hits give low values 0.931 | S. cerevisiae deletion strains, locus YLR370C, strain arc18, hits give low values 0.985 | S. cerevisiae deletion strains, locus YLR371W, strain rom2, hits give low values 1.02 | S. cerevisiae deletion strains, locus YLR384C, strain iki3, hits give low values 0.974 | S. cerevisiae deletion strains, locus YLR418C, strain cdc73, hits give low values 1.02 | S. cerevisiae deletion strains, locus YML016C, strain PPZ1, hits give low values 1.02 | S. cerevisiae deletion strains, locus YML032C, strain rad52, hits give low values 1.03 | S. cerevisiae deletion strains, locus YML120C, strain ndi1, hits give low values 0.988 | S. cerevisiae deletion strains, locus YML124C, strain tub3, hits give low values 1.03 | S. cerevisiae deletion strains, locus YMR058W, strain fet3, hits give low values 0.972 | S. cerevisiae deletion strains, locus YMR078C, strain ctf18, hits give low values 1.04 | S. cerevisiae deletion strains, locus YMR125W, strain sto1, hits give low values 0.974 | S. cerevisiae deletion strains, locus YMR129W, hits give low values 0.98 | S. cerevisiae deletion strains, locus YMR205C, strain PFK2, hits give low values 0.996 | S. cerevisiae deletion strains, locus YMR223W, strain ubp8, hits give low values 1.02 | S. cerevisiae deletion strains, locus YMR231W, strain pep5, hits give low values 0.993 | S. cerevisiae deletion strains, locus YMR263W, strain SAP30, hits give low values 1.02 and 0.999 | S. cerevisiae deletion strains, locus YMR307W, strain GAS1, hits give low values 1.05 | S. cerevisiae deletion strains, locus YNL067W, strain RPL9B, hits give low values 1.02 | S. cerevisiae deletion strains, locus YNL071W, strain lat1, hits give low values 0.978 | S. cerevisiae deletion strains, locus YNL128W, strain TEP1, hits give low values 1.04 and 1.01 | S. cerevisiae deletion strains, locus YNL153C, strain GIM3, hits give low values 1.01 and 1.03 | S. cerevisiae deletion strains, locus YNL175C, strain NOP13, hits give low values 1.01 | S. cerevisiae deletion strains, locus YNL183C, strain NPR1, hits give low values 0.96 | S. cerevisiae deletion strains, locus YNL197C, strain WHI3, hits give low values 1.03 | S. cerevisiae deletion strains, locus YNL209W, strain ssb2, hits give low values 0.979 | S. cerevisiae deletion strains, locus YNL224C, strain SQS1, hits give low values 0.998 | S. cerevisiae deletion strains, locus YNL233W, strain BNI4, hits give low values 1.01 | S. cerevisiae deletion strains, locus YNL248C, strain rpa49, hits give low values 0.974 | S. cerevisiae deletion strains, locus YNL250W, strain rad50, hits give low values 1.06 | S. cerevisiae deletion strains, locus YNL271C, strain bni1, hits give low values 1.02 | S. cerevisiae deletion strains, locus YNL298W, strain CLA4, hits give low values 1.05 | S. cerevisiae deletion strains, locus YNL307C, strain MCK1, hits give low values 1.02 | S. cerevisiae deletion strains, locus YNL322C, strain KRE1 (second series), hits give low values 0.976 | S. cerevisiae deletion strains, locus YNL322C, strain KRE1, hits give low values 1.03 and 0.967 | S. cerevisiae deletion strains, locus YNR049C, strain mso1, hits give low values 0.988 | S. cerevisiae deletion strains, locus YNR052C, strain pop2, hits give low values 1.03 | S. cerevisiae deletion strains, locus YOL006C, strain TOP1, hits give low values 1.02 | S. cerevisiae deletion strains, locus YOL012C, strain htz1 0.991 | S. cerevisiae deletion strains, locus YOL147C, strain pex11, hits give low values 1.03 | S. cerevisiae deletion strains, locus YOR001W, strain rrp6, hits give low values 1.02 | S. cerevisiae deletion strains, locus YOR061W, strain CKA2, hits give low values 1.02 | S. cerevisiae deletion strains, locus YOR069W, strain VPS5, hits give low values 1.01 | S. cerevisiae deletion strains, locus YOR070C, strain gyp1, hits give low values 0.996 | S. cerevisiae deletion strains, locus YOR080W, strain dia2, hits give low values 0.989 | S. cerevisiae deletion strains, locus YOR083W, strain WHI5 (second series), hits give low values 1.03 | S. cerevisiae deletion strains, locus YOR083W, strain WHI5, hits give low values 0.977 | S. cerevisiae deletion strains, locus YOR106W, strain vam3, hits give low values 0.972 | S. cerevisiae deletion strains, locus YOR136W, strain idh2, hits give low values 1.03 | S. cerevisiae deletion strains, locus YOR144C, strain elg1, hits give low values 1.03 | S. cerevisiae deletion strains, locus YOR184W, strain ser1, hits give low values 1.04 | S. cerevisiae deletion strains, locus YOR231W, strain MKK1, hits give low values 1.03 | S. cerevisiae deletion strains, locus YOR265W, strain rbl2, hits give low values 0.986 | S. cerevisiae deletion strains, locus YOR270C, strain vph1, hits give low values 0.911 | S. cerevisiae deletion strains, locus YOR290C, strain snf2, hits give low values 0.961 | S. cerevisiae deletion strains, locus YOR316C, strain cot1, hits give low values 1.02 | S. cerevisiae deletion strains, locus YPL051W, strain arl3, hits give low values 0.999 | S. cerevisiae deletion strains, locus YPL055C, strain LGE1, hits give low values 1.02 | S. cerevisiae deletion strains, locus YPL078C, strain atp4, hits give low values 0.973 | S. cerevisiae deletion strains, locus YPL106C, strain sse1, hits give low values 0.981 | S. cerevisiae deletion strains, locus YPL240C, strain hsp82, hits give low values 0.993 | S. cerevisiae deletion strains, locus YPL241C, strain CIN2, hits give low values 1.02 and 1 | S. cerevisiae deletion strains, locus YPL256C, strain CLN2, hits give low values 1 | S. cerevisiae deletion strains, locus YPR119W, strain clb2, hits give low values 1.02 | S. cerevisiae deletion strains, locus YPR141C, strain kar3, hits give low values 1.04 | S. cerevisiae deletion strains, locus YPR163C, strain tif3, hits give low values 1.03 | S. cerevisiae deletion strains, locus YPR167C, strain met16, hits give low values 1.04 | S. cerevisiae deletion strains, strain wtn01, hits give low values 1.03 | S. cerevisiae strains, strain wild type, hits give low values 1.02
